Compound activity from PubChem.
A selection: hits, their analogues and other compounds. The true share with any hit is near 2.8%.
RGS4 inhibitor – human RGS4 inhibition; P49798; Transcreener GDP fluorescence polarization, RGS4-accelerated GTP hydrolysis; Potency, µM (top dose mostly 114 µM), for inactives: top-dose activity change, negative = inhibition, hits mostly inhibitors; 390,000 tested, 0.039% active; active = well fitted inhibition curve with a large enough effect; inconclusive = small, poorly fitted or top-dose-only effect; inactive = no such curve, though single readings can be large or run the other way; note: potency is the fitted concentration of half-maximal effect; % is set by controls: 0 for no effect and ±100 for the full control effect; nearly all actives have a fitted effect of over 75% in size
Target sequence (P49798 whole entry, looked up): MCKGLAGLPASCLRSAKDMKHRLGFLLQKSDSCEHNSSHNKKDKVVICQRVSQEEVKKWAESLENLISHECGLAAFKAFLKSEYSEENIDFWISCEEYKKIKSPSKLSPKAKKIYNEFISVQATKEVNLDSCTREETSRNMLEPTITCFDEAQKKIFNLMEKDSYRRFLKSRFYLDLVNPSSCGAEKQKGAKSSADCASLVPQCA
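MLSMR compounds (23 nl, pin-transferred) preincubated 10 min at room temperature with a 500nM (2x) first reagent, then RGS4 at 900nM (2x) plus Transcreener GDP mix added; fluorescence polarization (620/688 nm) read before and after 90 min at 30 °C.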
LDHA inh – blocks human lactate dehydrogenase A. purified LDHA, NADH/diaphorase-resazurin fluorescence; stronger effect = lower value. P00338. 480,000 tested, 0.15% active. activity change, % (values are at about 110 or 230 µM). AID 1347041; in the data active = activity change below about -30%; inconclusive = mostly about -25% to -30%;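 note: plate controls were DMSO wells for no effect and wells without enzyme for full effect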
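LDH5 2 nM; NADH 0.06 mM, pyruvate 0.2 mM; 200 mM Tris pH 7.4, EDTA, Tween-20; 5 min RT. Detection: diaphorase 0.133 mg/mL + resazurin 37 µM, fluorescence ex540/em590 at 0 and 20 min; normalized to enzyme-free and DMSO wells.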
DRD3 agonist – agonists of human D3 dopamine receptor. D3R DiscoveRx beta-arrestin cells, luminescence, 90 min. max activation, %. 410,000 tested, 0.58% active. AID 652048; in the data active = max activation above about 30%; note: 0% is about no effect
Target sequence (P35462 whole entry, looked up): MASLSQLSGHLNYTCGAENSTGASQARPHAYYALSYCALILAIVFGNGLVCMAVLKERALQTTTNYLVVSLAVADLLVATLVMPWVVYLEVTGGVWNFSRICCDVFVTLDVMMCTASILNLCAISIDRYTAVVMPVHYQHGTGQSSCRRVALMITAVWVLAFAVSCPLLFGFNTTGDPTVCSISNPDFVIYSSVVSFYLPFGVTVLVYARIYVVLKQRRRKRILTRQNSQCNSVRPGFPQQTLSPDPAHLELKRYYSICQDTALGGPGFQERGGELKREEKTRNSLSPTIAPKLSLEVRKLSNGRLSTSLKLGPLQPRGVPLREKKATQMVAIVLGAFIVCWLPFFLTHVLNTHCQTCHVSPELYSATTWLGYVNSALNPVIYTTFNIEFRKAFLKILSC
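Agonist mode: compounds and dopamine controls were applied to plated cells for 90 min at 37 degrees C after an overnight attachment at 1500 cells/well. Luminescent read-out followed 30 - 60 minutes at room temperature with DiscoveRx detection reagent.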
DRD3 antagonist – blocks the human D3 dopamine receptor | P35462 | D3R cells, DiscoveRx beta-arrestin luminescence, antagonist mode; stronger effect = lower value | max response, negative = inhibition, % | 360,000 tested, 2.5% active | AID 652054; in the data active = max response below about -50%; inconclusive = no clear call, values can overlap the other calls; note: % is set by controls: 0 for no effect and ±100 for the full control effect
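Cells plated overnight at 1500 cells/well, then exposed to library compounds with dopamine controls for 90 minutes at 37 degrees C. DiscoveRx reagent added for 30–60 minutes at room temperature; luminescence read, quantitative HTS format.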
PI4K2A block – inhibitors of human PI4K2A | Q9BTU6 | purified PI4K2A, ADP-Glo luminescence, 1 h; stronger effect = lower value | activity change, negative = inhibition, % at 76.9 µM | 420,000 tested, 0.13% active | AID 1346378; in the data active = activity change below about -50%; inconclusive = mostly about -30% to -49%;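 note: -100% = wells without enzyme as full effect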
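ADP-Glo luminescence measured ADP generated by PI4K2A enzyme (4 ug/mL before mixing) with 1.2 mM PI substrate (pre-mix) and 300 microM ATP (pre-mix). Tris pH7.5 buffer with MgCl2, Triton X-100; 1 h reaction at ambient temperature.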
Akt phos inh – inhibitors of Akt phosphorylation; Neuro2A IGF-stimulated pAkt S473 HTRF, 20 min; stronger effect = lower value; activity change, % for hits at 50 µM; 360,000 tested, 0.32% active; AID 651550; in the data active = activity change below about -80%; inconclusive = mostly about -51% to -80%; note: % is set by controls: 0 for no effect and ±100 for the full control effect
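Neuro2A cells in DMEM with 0.5% FBS, overnight at 37 deg C, given compound at single 50 µM final, then IGF (6 nM final) for 20 min at 37 deg C. Lysed; phospho-Akt Ser473 by HTRF after 24 h, 665/615 ratio.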
An asterisk follows results filed as active; ! = a repeat was not active; [ ] = dose if it differs, or a comment.

Results for C#CCN1CCN(CC#N)CC12CCOC(C)(C)C2 (stereo not drawn) ?
LDHA inh: 0

Results for CC(C)c1noc(Cn2c(=O)c(C#N)cn(C3CC3)c2=O)n1 ?
LDHA inh: 6

What do the screens show for `CCNc1cc(C(=O)N2CCOCC2)c2ccccc2n1`?
LDHA inh: 2

How did Cc1ccc(S(=O)(=O)CCc2nc3ccccc3s2)cc1 do in these assays?
RGS4 inhibitor: -23%; LDHA inh: -4; DRD3 agonist: 6; DRD3 antagonist: inconclusive; PI4K2A block: -11; Akt phos inh: -101%*

Results for O=C(C1CCCN(Cc2ccccc2Br)C1)N1CCCCC1 (stereo not drawn) ?
RGS4 inhibitor: -12%; LDHA inh: -13; DRD3 agonist: -6; DRD3 antagonist: -85*; PI4K2A block: 1; Akt phos inh: inactive

Results for C1=CCC(CN2CCNCC2)CC1 (stereo not drawn) ?
RGS4 inhibitor: -8%; LDHA inh: -5; DRD3 agonist: 1; DRD3 antagonist: -4; PI4K2A block: 2; Akt phos inh: inactive

How did C=C1C(=O)[C@]23C[C@H]1CC[C@H]2[C@]1(C)[C@@H](O)CC[C@@](C)(C(=O)O)[C@H]1C[C@@H]3O do in these assays?
LDHA inh: -9; DRD3 agonist: -3; DRD3 antagonist: -28; PI4K2A block: -22; Akt phos inh: inactive

Results for O=C1[C@H]2[C@@H](c3ccccc3)N[C@]3(CCCN(Cc4ccco4)C3=O)[C@H]2C(=O)N1Cc1ccccc1 ?
LDHA inh: 2; DRD3 agonist: -3; DRD3 antagonist: -56*; PI4K2A block: 0; Akt phos inh: inactive

How did O=c1cc(C(F)(F)F)c2sc(N3CCCCC3)nc2[nH]1 do in these assays?
RGS4 inhibitor: -3%; LDHA inh: -5; DRD3 agonist: 2; DRD3 antagonist: -57*; PI4K2A block: 4; Akt phos inh: inactive

What do the screens show for `COc1ccc(CN(C)C(=O)CSc2nc(-c3cccs3)nc3ccccc23)cc1OC`?
LDHA inh: 3

What do the screens show for `C=C1C(=O)[C@]23C[C@H]1CCC2[C@@]1(C)C(C[C@@H]3O)[C@](C)(C(=O)OC)CC[C@@H]1OC(C)=O` (stereo partly drawn)?
LDHA inh: -6; DRD3 agonist: -27; DRD3 antagonist: -133*; PI4K2A block: -9; Akt phos inh: inactive

How did CN(C)C(CNC(=O)CCOc1ccccc1)c1ccco1 (stereo not drawn) do in these assays?
RGS4 inhibitor: -6%; LDHA inh: -1; DRD3 agonist: 4; DRD3 antagonist: 18; PI4K2A block: 0; Akt phos inh: inactive

Results for COc1ccc(CNC(=O)C(c2ccc(C)o2)N(Cc2cccs2)C(=O)Cc2cccs2)cc1 (stereo not drawn) ?
RGS4 inhibitor: -15%; LDHA inh: 0; DRD3 agonist: 3; DRD3 antagonist: -57*; PI4K2A block: 2; Akt phos inh: inactive

How did O=[N+]([O-])c1cccc(CN2CCN(c3ncccn3)CC2)c1 do in these assays?
RGS4 inhibitor: -36%; LDHA inh: -17; DRD3 agonist: 1; DRD3 antagonist: -14; PI4K2A block: -1; Akt phos inh: inactive

What do the screens show for `Cc1ccc(OCC(=O)NNC(=O)C2CCN(c3ncnc4sc(C)c(C)c34)CC2)cc1`?
RGS4 inhibitor: 1%; LDHA inh: 1; DRD3 agonist: 37*; DRD3 antagonist: 20; PI4K2A block: -3; Akt phos inh: inactive

How did CC1CCCC(NC(=O)CSc2ccc(F)cc2)C1C (stereo not drawn) do in these assays?
RGS4 inhibitor: -30%[56.9 µM]; LDHA inh: -4; DRD3 agonist: 0; DRD3 antagonist: -7; PI4K2A block: 4; Akt phos inh: inactive

What do the screens show for `O=C(OCc1nnc(-c2ccc(Cl)cc2)o1)c1ccc(O)cc1`?
RGS4 inhibitor: 2%; LDHA inh: -4; DRD3 agonist: -4; DRD3 antagonist: -3; PI4K2A block: 6; Akt phos inh: inactive

Results for COCCNC(=O)c1noc2c1CCc1cc(OC)ccc1-2 ?
RGS4 inhibitor: -4%; LDHA inh: -3; DRD3 agonist: 11; DRD3 antagonist: inconclusive; PI4K2A block: 1; Akt phos inh: inactive

What do the screens show for `O=[N+]([O-])c1ccc(NN=Cc2ccccc2O)nc1`?
RGS4 inhibitor: 15%; LDHA inh: -2; DRD3 agonist: -6; DRD3 antagonist: -4; PI4K2A block: 0; Akt phos inh: inactive

How did COc1ccccc1N1CCN(Cc2ccc(-c3ccccc3[N+](=O)[O-])o2)CC1 do in these assays?
RGS4 inhibitor: 6%; LDHA inh: 5; DRD3 agonist: -16; DRD3 antagonist: -86*; PI4K2A block: 6; Akt phos inh: inactive

Results for O=C(c1ccc2c3n(nc2c1)-c1ccccc1CO3)N1CCOCC1 ?
RGS4 inhibitor: 4%; LDHA inh: -1; DRD3 agonist: 1; DRD3 antagonist: -1; PI4K2A block: -55*; Akt phos inh: inactive

What do the screens show for `COc1cccc(-c2cc(C(=O)O)c3ccc(C)c(C)c3n2)c1`?
LDHA inh: -10

How did CC1=CC(C)(C(Cl)(Cl)Cl)C(C)=CC1=NO (stereo not drawn) do in these assays?
LDHA inh: -5; DRD3 agonist: -10; DRD3 antagonist: -55*; PI4K2A block: 8; Akt phos inh: inactive

What do the screens show for `CCCCCC[N+](C)(C)CCCCCCCCCC[N+](C)(C)CCCCCC`?
LDHA inh: -11

How did CCOc1ccc(/C=C2\Oc3cc(OS(C)(=O)=O)ccc3C2=O)cc1 do in these assays?
LDHA inh: 5

How did COC(=O)c1ccc(C2/C(=C(\O)c3ccc(F)cc3)C(=O)C(=O)N2c2ccccn2)cc1 (stereo not drawn) do in these assays?
LDHA inh: -5

What do the screens show for `Cc1cccc(Nc2nc(N)c([N+](=O)[O-])c(N3CCN(C)CC3)n2)c1`?
RGS4 inhibitor: 6%; LDHA inh: -3; DRD3 agonist: -32; DRD3 antagonist: -64*; PI4K2A block: -1; Akt phos inh: inactive

How did COC(=O)c1cc(Cl)c(NC(=O)c2ccc(C(C)(C)C)cc2)cc1OC do in these assays?
RGS4 inhibitor: -34%; LDHA inh: 3; DRD3 agonist: 70*; DRD3 antagonist: 29; PI4K2A block: 2; Akt phos inh: inactive
